# High-throughput results as filed in PubChem BioAssay.
# GALK inhibitor: galactokinase (human) inhibition. P51570. Purified GALK, Kinase-Glo residual ATP luminescence. Potency, µM (highest dose often 57.5 µM), without a hit: at the highest dose activity change, negative = inhibition, usual class: inhibitors. 270,000 tested, 0.007% active. AID 1868; also: potency is read from the fitted curve at half-maximal effect
#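 Luminescence from leftover ATP (Ultra-Glo luciferase/luciferin) served as read-out after a 1 h room-temperature reaction of 5 nM GALK with 35 uM ATP and 100 uM galactose.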
# TrxR1 substrate: substrates of rat thioredoxin reductase 1; O89049; purified TrxR1 substrate turnover, NADPH consumption readout; Potency, µM (top dose mostly 114 µM), for inactives: top-dose activity change, negative = substrate turnover; 390,000 tested, 0.01% active; AID 588456; also: potency is read from the fitted curve at half-maximal effect; nearly all actives have a fitted effect of over 50% in size
# Target sequence (O89049 whole entry, looked up): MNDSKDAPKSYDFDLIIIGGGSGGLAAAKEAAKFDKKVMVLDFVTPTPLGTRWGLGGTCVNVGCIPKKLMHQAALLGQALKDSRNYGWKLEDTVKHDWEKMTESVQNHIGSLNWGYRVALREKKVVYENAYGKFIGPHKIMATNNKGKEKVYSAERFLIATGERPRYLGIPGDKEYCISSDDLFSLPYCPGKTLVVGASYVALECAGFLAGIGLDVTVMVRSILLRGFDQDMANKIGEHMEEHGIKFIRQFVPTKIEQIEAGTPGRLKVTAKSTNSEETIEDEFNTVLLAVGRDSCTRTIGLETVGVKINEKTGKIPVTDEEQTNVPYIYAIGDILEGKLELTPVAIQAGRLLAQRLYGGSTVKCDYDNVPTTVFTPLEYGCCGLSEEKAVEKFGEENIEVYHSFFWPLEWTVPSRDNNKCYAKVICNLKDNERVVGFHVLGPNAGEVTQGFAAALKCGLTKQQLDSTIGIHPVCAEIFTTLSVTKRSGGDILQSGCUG
#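 Rat TrxR1, dispensed at 90 nM, was prereduced with 400 uM NADPH (final) for 5 min at ~22 deg C, then incubated with compound 15 min before 400 uM selenite. A first-read NADPH fluorescence drop versus no-compound background flagged substrates.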
# TrxR1 inh: blocks rat thioredoxin reductase 1; O89049; recombinant rTrxR1, NADPH fluorescence consumption, selenite substrate; Potency, µM (doses to about 114 µM), inactives show top-dose activity change, negative = inhibition, usual class: inhibitors; 390,000 tested, 1% active; also: potency is read from the fitted curve at half-maximal effect; nearly all actives have a fitted effect of over 65% in size
#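 Rat TrxR1 (90 nM in the dispensed reagent) was pre-reduced with 400 uM NADPH for 5 min at room temperature, then incubated with compound for 15 min. After 400 uM selenite was added, NADPH fluorescence (Ex 340/Em 450 nm) was followed for 8 min.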
# GCN5L2 inh: inhibitors of human GCN5L2 histone acetyltransferase; Q92830; GCN5L2 HAT assay, ThioGlo1 CoA-SH fluorescence; Potency, µM (highest dose often 58.9 µM), for the others: at the highest dose activity change, negative = inhibition, most hits filed as inhibitors; 390,000 tested, 0.21% active; also: potency is read from the fitted curve at half-maximal effect
#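 Fluorescence readout, Ex340nm/Em540nm: ThioGlo1 (50uM final) reacts with free CoA thiol released as 20nM GCN5L2 acetylates H3(1-25) peptide (75uM) using acetyl-CoA (70uM). Compound and enzyme sat 15 min beforehand; 20 min room-temperature reaction.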
# Pin1 inh: inhibitors of human Pin1; Q13526; Pin1 FP peptide displacement, HiFluor488, 10 min; Potency, µM (top dose mostly 115 µM), without a hit: top-dose activity, negative = inhibition, usual class: inhibitors; 390,000 tested, 0.009% active; AID 504891; active = well fitted inhibition curve with a large enough effect in the polarisation, with a control signal flat, not every such curve was filed as active; inconclusive = small, poorly fitted or top-dose-only effect, or effect the other way, or a change in a side signal; inactive = no such curve, though single readings can be large or run the other way; the % refers to the polarisation; also: potency is read from the fitted curve at half-maximal effect
# Target sequence (Q13526 whole entry, looked up): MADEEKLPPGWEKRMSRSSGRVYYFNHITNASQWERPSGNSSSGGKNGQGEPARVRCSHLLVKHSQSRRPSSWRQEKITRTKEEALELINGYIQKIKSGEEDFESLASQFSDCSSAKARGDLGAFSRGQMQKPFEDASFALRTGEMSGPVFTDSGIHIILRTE
# Giardia killer: kills Giardia lamblia. Giardia lamblia trophozoite viability. activity change, % at 7.66 µM, hits read low. 340,000 tested, 0.15% active. AID 540267; in the data active = activity change below about -80%; inconclusive = between about -30% and that limit;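 also: parasites exposed to compound for two days anaerobically before the ATP read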
#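 Media and compound were dispensed first, then trophozoites at 100 cells/well; plates sat 48 hrs at 37 deg C without oxygen before ATP luminescence reagent was added and read after 15-30 min at room temperature.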
# Active calls of the source: *; ? = inconclusive; . = no result shown; [ ] = dose if it differs, or a comment. An excerpt weighted towards active compounds, which were near 1.3% of everything screened. Unless noted, calls follow the shape of the dose curve; as a rule, active = well fitted curve in the direction sought with a large enough effect; inconclusive = small, poorly fitted or top-dose-only effect, or another doubt; inactive = no such curve, though single readings can be large; an effect the other way counts as inactive or inconclusive. % is scaled to controls: 0 for no effect and ±100 for the full control effect.
SMILES,GALK inhibitor,TrxR1 substrate,TrxR1 inh,GCN5L2 inh,Pin1 inh,Giardia killer
S=C(Nc1ccccc1)N1CCCCCC1,1%,11%[57.1 µM],3%[57.1 µM],-2%,-1%,3
COc1ccc(-c2ccc(C3C4C=CCC(C)C4C(=O)N3Cc3ccccc3)c(F)c2)cc1OC (stereo not given),.,28%,41%[57.1 µM],.,13%,-20
COC(=O)c1cc2sc(Cl)cc2n1Cc1c(C)cc(C)cc1C,.,0%,12%,3%,0%,.
Cc1ccc(S(=O)(=O)NC2OC(=O)C(Cl)=C2Cl)cc1 (stereo not given),-1%,-2%,10µM*,3%,?,24
Cc1cc(-c2ccc(C(=O)O)s2)cnc1N,1%,849%,20µM*,-12%,-1%,-13
Cc1cc(C(Br)(Br)Br)nc2ccccc12,.,5%,3.2µM*,.,.,.
CCCNC(=O)c1ccc(S(=O)(=O)c2ccc(OC)cc2)c([N+](=O)[O-])c1,0%,6%,?,12%,0%,-5
CC(C)(O)C#Cc1ccc(C(=O)N2CCCC(CNS(=O)(=O)c3cccs3)C2)o1 (stereo not given),-3%,1%,13µM*,-12%,-3%,3
CCN(CC)c1ccc(/C=N/NC(=S)NC)c(O)c1,0%,-3%,-29%,-13%,4%,13
COc1cccc(/C(O)=C/C(=O)C(=O)Nc2ccc(S(=O)(=O)NC(C)=O)cc2)c1,.,-19%,22µM*,0%,-2%,-12
CCCCn1nc2cc(C(=O)NC3CCc4ccccc43)ccc2c1OCC (stereo not given),1%,67%,-2%,?,?,15
Nc1ccc(C(=O)NNC(=O)C2COc3ccccc3O2)cc1[N+](=O)[O-] (stereo not given),.,2%[57.1 µM],-6%[57.1 µM],-17%,?,-3
COc1ccc(N2C(=O)CC(Sc3ccccc3C(=O)O)C2=O)c([N+](=O)[O-])c1 (stereo not given),1%,3%,71µM*,0%,-3%,-4
CCOC(=O)c1c(-c2ccc(C)o2)csc1NC(=O)COC(=O)c1cccs1,2%,12%,?,-7%,34%,28
Cc1[nH]n(-c2ccccc2)c(=S)c1C=NCCCN=Cc1c(C)[nH]n(-c2ccccc2)c1=S,3%,-7%,-28%,18µM*,-10%,15
CC1CCC(NC(=O)c2cc3c(s2)CCCC3)CC1 (stereo not given),.,3%[57.1 µM],11%[57.1 µM],-7%,2%,3
CN(C)c1ccc(C(=O)Oc2cc(O/N=[N+](\[O-])N(C)C)c([N+](=O)[O-])cc2[N+](=O)[O-])cc1,.,-5%,-15%,.,.,.
CC(C)(C)C1C/C(=C/c2ccccn2)C(=O)/C(=C/c2ccccn2)C1 (stereo not given),1%,0%,35µM*,-1%,-9%,?
O=C(c1ccco1)N1CCN(S(=O)(=O)c2ccc(Br)s2)CC1,0%,10%,10µM*,-5%,20%,-3
CN(C)CCCN(C(=O)CCOc1ccccc1)c1nc2c(F)cccc2s1,-1%,18%[57.1 µM],0.45µM*,-5%,0%,-9
Cc1ccc(N2C(=O)CC(Sc3ccccc3C(=O)O)C2=O)c([N+](=O)[O-])c1 (stereo not given),4%,-3%,79µM*,4%,-19%,-27
COc1ccc(NC(=O)c2sc3nc(C)c(C(=O)Nc4ccc(C)cc4C)c(-c4cccs4)c3c2N)cc1,.,-15%,?,-5%,?,.
Cn1c(C(=O)OCC(=O)NCc2ccco2)cc2sccc21,5%,2%,25µM*,-12%,?,21
c1ccc(Cn2c(SCc3nc4ccccc4s3)nnc2-c2ccco2)cc1,-1%,8%[57.1 µM],10µM*,-12%,-15%,-3
CC(=O)NC12CC3CC(C1)CC(C(=O)Nc1c(C)n(C)n(-c4ccccc4)c1=O)(C3)C2,-6%,-7%,-4%,0%,-4%,8
SMILES,GALK inhibitor,TrxR1 substrate,TrxR1 inh,GCN5L2 inh,Pin1 inh,Giardia killer
O=C(CCl)N1CCCC1c1ccc2c(c1)OCCO2 (stereo not given),0%,4%,25µM*,1%,3%,-3
CSCC[C@H](NC(=O)[C@@H](NC(=O)[C@H](CCC(=O)O)NC(=O)[C@H](CCSC)NC(=O)[C@H](CC(N)=O)NC(=O)[C@H](CCC(=O)O)NC(=O)[C@H](CC(N)=O)NC(=O)[C@H](CO)NC(=O)[C@H](C)N)[C@@H](C)O)C(=O)O,.,.,.,-10%,.,.
CNc1nc(-c2ccccc2)[n+](-c2ccc(C)cc2)s1,0%,-22%[57.1 µM],-37%,7.9µM*,0%,3
CN(CC(=O)Nc1ccc(Cl)c(C(F)(F)F)c1)C(=O)CCCNC(=O)c1ccc(Cl)cc1,.,-11%,-5%,-8%,?,9
CC(=O)N(C)c1ccc(NC(=S)NC(=O)/C=C/c2ccco2)cc1,5%,-4%,35µM*,-7%,-5%,-22
CCCCCCCCCCCC1=C(O)C(=O)C=C(O)C1=O,.,-5%,4%,.,28µM*,-11
NC(=O)N1CCN(c2nc(-c3ccc(Br)cc3)cs2)CC1,.,.,.,.,-3%,.
Nc1ccccc1SSc1ccccc1N,-1%,-6%[57.1 µM],122%[57.1 µM],?,7%,-24
Nc1cccnc1Sc1ccc(Cl)cc1,-2%,18%,?,-12%,-1%,2
Clc1ccc2c(ccc[n+]2CCc2ccccc2)c1,.,7%[0.0914 µM],18%,.,.,.
Cc1ccc(C2=NS(=O)(=O)N(C)C(C(=O)N3CCOCC3)=C2)cc1,.,-1%[57.1 µM],-6%[57.1 µM],10µM*,-3%,15
COc1ccccc1NC(CC(=O)c1ccccc1)C(=O)OCC(=O)c1ccc(F)cc1 (stereo not given),0%,-2%,35µM*,23%,12%,-11
COc1ccccc1CCNC(=O)Cc1ccc(NC(=O)N2CCSc3ncccc32)cc1,.,-1%,24%,-11%,3%,.
Cc1ccc(-c2nnc(Nc3ccc(Br)cc3)c3ccccc23)cc1S(=O)(=O)N1CCN(C)CC1,.,-4%[57.1 µM],2%[57.1 µM],-8%,5%,.
COc1ccc(OC)c(S(=O)(=O)Nc2c(NC3CCCCC3)c3ccccc3oc2=O)c1,-3%,4%,15%,?,-4%,1
CCOC(=O)c1ccc(N2C(=O)c3[nH]nc(-c4ccccc4)c3C2c2ccc(CC)cc2)cc1 (stereo not given),.,-5%,20%,-13%,17%,.
C[N+](C)(CCCCCI)c1ccc(/C=C/c2nc3ccccc3s2)cc1,.,-10%,-26%,.,.,.
O=C(CNC(=O)c1ccc2ccccc2c1)OC(C(=O)Nc1cc(C(F)(F)F)ccc1Cl)c1ccccc1 (stereo not given),.,.,.,.,12%,.
CC(C)(C)c1cc(N2CCOCC2)n2ncc(-c3ccc(Cl)cc3)c2n1,-4%,174%,89µM*,16%,6%,4
COc1ccc(/C=C2\SC(N)=NC2=O)cc1,7%,0%[57.1 µM],-6%[57.1 µM],-4%,18%,5
O=C(c1ccccc1)c1ccccc1NC(=O)c1ccccc1C(=O)O,.,-1%,1%,-8%,3%,.
O=C(NN=Cc1ccc([N+](=O)[O-])cc1)c1ccncc1,.,2%[2.29 µM],7%[2.29 µM],.,6%,20
